About 79,000 compounds went through this panel and 15% of them were active in at least one assay; those are over-represented in the sample as a whole. Values without a mark were called inactive. Active and inactive are the calls of the source. Cut-off read from the data, not from the text of the source: active = growth inhibition above about 70%; inactive = the rest.
How the values were obtained:
[1] = NCI Yeast Anticancer Drug Screen. Data for the rad52 strain (AID 147);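 note: 0% = growth of vehicle-treated control cultures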; conditions: S. cerevisiae rad52 mutant growth inhibition, stronger effect = higher value
Method in brief: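 Measured: yeast growth inhibition. System: strain with a defined DNA damage repair alteration. Reference: vehicle-treated control cultures.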

[2] = NCI Yeast Anticancer Drug Screen. Data for the wt1 strain (AID 149);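 note: 0% = growth of vehicle-treated wt1 cultures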; conditions: S. cerevisiae wt1 strain (SPY 50644) growth inhibition, stronger effect = higher value
Method in brief: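 Growth inhibition read against vehicle controls after compound exposure of the wt1 yeast strain.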

[3] = NCI Yeast Anticancer Drug Screen. Data for the rad50EPP+ strain (AID 151);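 note: 0% = growth of vehicle-treated control cultures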; conditions: S. cerevisiae rad50 mutant strain, stronger effect = higher value
Method in brief: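 One strain with a rad50 alteration (rad50EPP+) was compound-treated, its growth then compared to that of vehicle controls.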

[4] = NCI Yeast Anticancer Drug Screen. Data for the rad50 strain (AID 155);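 note: 0% = growth of vehicle-only cultures of the same strain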; conditions: S. cerevisiae rad50 strain growth inhibition, stronger effect = higher value
Method in brief: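 Readout: growth inhibition relative to vehicle-treated cultures. Compound exposure was carried out in a genetically defined yeast strain deficient in DNA damage repair.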

[5] = NCI Yeast Anticancer Drug Screen. Data for the mec2-1 strain (AID 157); conditions: S. cerevisiae mec2-1 strain, stronger effect = higher value
Method in brief: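 Test agents were screened against the mec2-1 yeast strain, with defined DNA repair or cell cycle alteration. Growth was scored as inhibition against vehicle-only controls.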

[6] = NCI Yeast Anticancer Drug Screen. Data for the rad14 strain (AID 159);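 note: 0% = growth of vehicle-treated control cultures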; conditions: S. cerevisiae rad14 strain growth inhibition, stronger effect = higher value
Method in brief: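 Growth inhibition vs vehicle controls; genetically altered yeast strain (DNA damage repair defect) treated with test compounds.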

[7] = NCI Yeast Anticancer Drug Screen. Data for the sgs1 mgt1 strain (AID 161);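 note: 0% = growth of cultures given vehicle only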; conditions: S. cerevisiae sgs1 mgt1 strain, stronger effect = higher value
Method in brief: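 Mutant yeast exposed to compound; growth scored against vehicle-only wells.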

[8] = NCI Yeast Anticancer Drug Screen. Data for the CLN2oe strain (AID 163);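 note: 0% = growth of vehicle-only control cultures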; conditions: S. cerevisiae CLN2oe strain, stronger effect = higher value
Method in brief: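 Here, growth inhibition in a cell-cycle-altered yeast strain after compound exposure was quantified against vehicle control growth.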

[9] = NCI Yeast Anticancer Drug Screen. Data for the cln2 rad14 strain (AID 165);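 note: 0% = growth equal to vehicle treated cultures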; conditions: S. cerevisiae cln2 rad14 strain, stronger effect = higher value
Method in brief: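 Growth of compound-exposed yeast (cln2 rad14 genotype) measured and expressed as inhibition relative to vehicle.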

[10] = NCI Yeast Anticancer Drug Screen. Data for the bub3 strain (AID 167); conditions: S. cerevisiae bub3 mutant strain, stronger effect = higher value
Method in brief: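 Readout: yeast growth inhibition, expressed relative to vehicle-only wells. The test organism is a mutant strain from a panel with lesions in DNA repair or checkpoint genes.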

[11] = NCI Yeast Anticancer Drug Screen. Data for the wt2 strain (AID 169);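 note: 0% = growth of vehicle-treated yeast cultures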; conditions: S. cerevisiae wt2 strain growth inhibition, stronger effect = higher value
Method in brief: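 Genetically defined yeast strains from a DNA-repair/cell-cycle panel were used. Compound-exposed yeast growth was measured, and the inhibition was calculated relative to vehicle treatment.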

[12] = NCI Yeast Anticancer Drug Screen. Data for the mlh1 strain (AID 171);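 note: 0% = growth of vehicle-treated control cultures of the same strain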; conditions: S. cerevisiae mlh1 strain growth inhibition, stronger effect = higher value
Method in brief: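 Here the genetically defined yeast mutant is grown with each compound, and the extent to which its growth falls below that of vehicle-exposed cells is reported.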

[13] = NCI Yeast Anticancer Drug Screen. Data for the sgs1 strain (AID 173);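 note: 0% = growth of vehicle-only control cultures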; conditions: S. cerevisiae sgs1 mutant, stronger effect = higher value
Method in brief: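 Relative growth inhibition, referenced to vehicle, was determined in a yeast strain with a defined alteration affecting DNA damage repair or cell cycle control after compound exposure.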

[14] = NCI Yeast Anticancer Drug Screen. Data for the mlh1 rad18 strain (AID 175); conditions: S. cerevisiae mlh1 rad18 strain growth inhibition, stronger effect = higher value
Method in brief: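 In this whole-cell yeast screen, a strain with altered DNA damage repair is challenged with compound, and its growth is measured against matched vehicle-treated controls.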

[15] = NCI Yeast Anticancer Drug Screen. Data for the rad18 strain (AID 177); conditions: S. cerevisiae rad18 mutant growth inhibition, stronger effect = higher value
Method in brief: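 Screen uses a yeast strain with a defined lesion in DNA damage repair; compound effect is read as loss of growth compared to untreated vehicle cultures.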

[16] = at 5.0 µM (retest, dose inferred, filed as 0.5)
[17] = at 50.0 µM (retest, dose inferred, filed as 5.0)

O=[N+]([O-])c1ccc2nc(=S)[nH]n2c1
growth inhibition ([1]; at 1.2 µM): -3%
growth inhibition ([1]; at 3.7 µM): -2%
growth inhibition ([1]; at 11.0 µM): -2%
growth inhibition ([1]; at 33.0 µM): 10%
growth inhibition ([1]; at 100.0 µM): 65%
growth inhibition ([2]; at 1.2 µM): -3%
growth inhibition ([2]; at 3.7 µM): -2%
growth inhibition ([2]; at 11.0 µM): -7%
growth inhibition ([2]; at 33.0 µM): -8%
growth inhibition ([2]; at 100.0 µM): 41%
growth inhibition ([3]; at 1.2 µM): 0%
growth inhibition ([3]; at 3.7 µM): 6%
growth inhibition ([3]; at 11.0 µM): 20%
growth inhibition ([3]; at 33.0 µM): 46%
growth inhibition ([3]; at 100.0 µM): 87% (active)
growth inhibition ([4]; at 1.2 µM): -4%
growth inhibition ([4]; at 3.7 µM): -1%
growth inhibition [4, 16]: -130%
growth inhibition ([4]; at 11.0 µM): 13%
growth inhibition ([4]; at 33.0 µM): 19%
growth inhibition [4, 17]: 94% (active)
growth inhibition ([4]; at 50.0 µM): 58.6%
growth inhibition ([4]; at 100.0 µM): 98% (active)
growth inhibition ([5]; at 1.2 µM): 1%
growth inhibition ([5]; at 3.7 µM): -1%
growth inhibition [5, 16]: -42%
growth inhibition ([5]; at 11.0 µM): -5%
growth inhibition ([5]; at 33.0 µM): 0%
growth inhibition [5, 17]: -7%
growth inhibition ([5]; at 50.0 µM): 24.1%
growth inhibition ([5]; at 100.0 µM): 34%
growth inhibition ([6]; at 1.2 µM): 3%
growth inhibition ([6]; at 3.7 µM): -1%
growth inhibition ([6]; at 11.0 µM): 6%
growth inhibition ([6]; at 33.0 µM): 12%
growth inhibition ([6]; at 100.0 µM): 59%
growth inhibition [7, 16]: -58%
growth inhibition [7, 17]: 22%
growth inhibition ([7]; at 50.0 µM): 23.9%
growth inhibition ([8]; at 1.2 µM): -2%
growth inhibition ([8]; at 3.7 µM): -2%
growth inhibition ([8]; at 11.0 µM): -4%
growth inhibition ([8]; at 33.0 µM): -5%
growth inhibition ([8]; at 100.0 µM): 36%
growth inhibition [9, 16]: -59%
growth inhibition [9, 17]: 2%
growth inhibition ([9]; at 50.0 µM): -7.5%
growth inhibition ([10]; at 1.2 µM): -9%
growth inhibition ([10]; at 3.7 µM): -8%
growth inhibition [10, 16]: -71%
growth inhibition ([10]; at 11.0 µM): -5%
growth inhibition ([10]; at 33.0 µM): -5%
growth inhibition [10, 17]: 76% (active)
growth inhibition ([10]; at 50.0 µM): -6.7%
growth inhibition ([10]; at 100.0 µM): 65%
growth inhibition ([11]; at 1.2 µM): -2%
growth inhibition ([11]; at 3.7 µM): -1%
growth inhibition ([11]; at 11.0 µM): -2%
growth inhibition ([11]; at 33.0 µM): -3%
growth inhibition ([11]; at 100.0 µM): 12%
growth inhibition ([12]; at 1.2 µM): 7%
growth inhibition ([12]; at 3.7 µM): -5%
growth inhibition ([12]; at 11.0 µM): -3%
growth inhibition ([12]; at 33.0 µM): -2%
growth inhibition ([12]; at 100.0 µM): 26%
growth inhibition ([13]; at 1.2 µM): 0%
growth inhibition ([13]; at 3.7 µM): -2%
growth inhibition ([13]; at 11.0 µM): -5%
growth inhibition ([13]; at 33.0 µM): 0%
growth inhibition ([13]; at 100.0 µM): 47%
growth inhibition [14, 16]: -133%
growth inhibition [14, 17]: 78% (active)
growth inhibition ([14]; at 50.0 µM): 46.1%
growth inhibition ([15]; at 1.2 µM): -2%
growth inhibition ([15]; at 3.7 µM): 0%
growth inhibition ([15]; at 11.0 µM): 2%
growth inhibition ([15]; at 33.0 µM): 7%
growth inhibition ([15]; at 100.0 µM): 60%

From PubChem BioAssay (NCI)
